“And” between values parts separate entries of the source, which are not always exact repeats. Equal values may be shown once. Records with an inconclusive call do not appear. Entries that show only a call come without a potency. The source made the active and inactive calls. Unless noted, the call rests on the fitted dose curve; in most records, active means well fitted curve in the direction sought with a large enough effect; inconclusive means small, poorly fitted or top-dose-only effect, or another doubt; inactive means no such curve, though single readings can be large; an effect the other way counts as inactive or inconclusive.
Key:
[1] = target: alpha-glucosidase (Oryza sativa, rice) (UniProt Q653V4); experiment: Counterscreen for Glucocerebrosidase Inhibitors: qHTS Assay for Rice alpha-Glucosidase at pH 5.0 (AID 997)
Summary of the method: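 Rice alpha-glucosidase (4 nM final) with 400 uM 4-methylumbelliferyl-alpha-D-glucopyranoside in citrate buffer pH 5.0, 20 min at room temperature, stopped at pH 10; fluorescence 365/440 nm, compounds 0.7 nM–77 uM, AC50 from Hill fits.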

[2] = qHTS Assay for Lipid Storage Modulators (AID 1519; calls by dose curve); conditions: Drosophila S3 cells, BODIPY lipid droplet/cell ratio, laser cytometry, cells loaded with oleic acid
Summary of the method: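 Cells seeded at 5,000 per well were treated with compounds over a concentration series and loaded with oleic acid (400 uM, as added). Lipid droplet fluorescence (488 nm excitation, 500-530 nm channel) was read by laser-scanning cytometry and normalized to 20 uM Triacsin C.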

[3] = target: DNA repair nuclease/redox regulator APEX1 (Homo sapiens) (UniProt P27695); experiment: qHTS Validation Assay for Inhibitors of the Human Apurinic/apyrimidinic Endonuclease 1 (APE1) (AID 1705;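 further: TAMRA fluorescence gain over two minutes as APE1 cuts a quenched THF abasic duplex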)
Summary of the method: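 Fluorogenic double-stranded THF abasic-site substrate (5'-TAMRA/3'-BHQ-2), 50 nM final. Enzyme preincubated with compound 15 min at room temperature, then substrate added. Kinetic fluorescence (ex 525/em 598 nm) read three times at 60 s intervals; activity taken as third-minus-first read difference.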

[4] = Counterscreen for APE1 Inhibitors: Fluorescent Dye Displacement Validation Assay (AID 1707)
Summary of the method: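 Compounds are scored by their ability to displace Thiazole Orange (250 nM) from a 50 nM TAMRA-tagged duplex bearing a tetrahydrofuran abasic site. Buffer is 50 mM Tris-HCl pH7.5, 50mM NaCl, 2 mM MgCl2, 0.01% Tween-20.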

[5] = qHTS for differential inhibitors of proliferation of Plasmodium falciparum line 7G8 (AID 1815);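 further: parasite growth measured after three days of incubation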; further: potency means the concentration at half of the fitted maximal effect
[6] = qHTS for differential inhibitors of proliferation of Plasmodium falciparum line GB4 (AID 1816); conditions: Potency: Plasmodium falciparum GB4 proliferation inhibition;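 further: parasite growth measured after 72 h incubation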; further: potency means the concentration at half of the fitted maximal effect
[7] = qHTS for differential inhibitors of proliferation of Plasmodium falciparum line 3D7 (AID 1876); further: potency means the concentration at half of the fitted maximal effect
[8] = qHTS for differential inhibitors of proliferation of Plasmodium falciparum line D10 (AID 1877);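 further: parasites grown with compound for 72 h before DNA staining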; further: potency means the concentration at half of the fitted maximal effect
[9] = target: Endonuclease 4 (Escherichia coli (strain K12)) (UniProt P0A6C1); experiment: Counterscreen for APE1 Inhibitors: qHTS Validation Assay for Inhibitors of Endonuclease IV (AID 1708)
Summary of the method: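 Enzymatic AP-site incision assay using a double-stranded THF substrate labelled with TAMRA and BHQ-2; released fluorescence signals activity. Enzyme 2 nM, substrate 50 nM, 15 min compound preincubation.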

[10] = Validation of Assay for Modulators of Lamin A Splicing (AID 1459; active means well fitted curve in the direction sought with a large enough effect in the signal ratio; the % refers to the signal ratio;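 further: cells exposed to compound for two days before reading; ratio rise marks activators and ratio drop marks inhibitors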)
Summary of the method: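 S3 HeLa stably expressing lamin A-EGFP splicing minigene and DsRed2, 600 cells/well in Opti-MEM with 2% FBS, treated 48 h at 37C; laser-scanning cytometry gives GFP/RFP total intensity ratio; ancitabine positive control, 0.5% DMSO vehicle.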

[11] = measured here: cell count channel max response
[12] = measured here: lipid channel max response

Chain of DNA repair nuclease/redox regulator APEX1 (Homo sapiens) (P27695 whole entry, looked up): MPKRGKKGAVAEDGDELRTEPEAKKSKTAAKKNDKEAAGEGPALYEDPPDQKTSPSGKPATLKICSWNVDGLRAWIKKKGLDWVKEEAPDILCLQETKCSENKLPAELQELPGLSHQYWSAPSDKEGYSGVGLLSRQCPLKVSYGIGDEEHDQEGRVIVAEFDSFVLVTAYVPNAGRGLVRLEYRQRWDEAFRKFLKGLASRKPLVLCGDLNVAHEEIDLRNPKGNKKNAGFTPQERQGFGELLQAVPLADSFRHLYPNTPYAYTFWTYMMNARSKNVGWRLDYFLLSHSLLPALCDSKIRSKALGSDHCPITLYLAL

| SMILES | outcome [1] | activity change, negative = inhibition ([2]; at 25.7 µM (top of the series)) | activity change, negative = inhibition ([2]; at 57.5 µM (top of the series)) | max response [2, 11] | max response [2, 12] | Potency [3] | outcome [4] | Potency [5] | Potency [6] | Potency [7] | Potency [8] | Potency [9] | outcome [10] |
| --- | --- | --- | --- | --- | --- | --- | --- | --- | --- | --- | --- | --- | --- |
| CCN(CC)CCNC(=O)c1cc(S(C)(=O)=O)ccc1OC | inactive | -2.02% (inactive) | 7.41% (inactive) and 1.69% (inactive) | -4.82% and 19.9% and -18.4% | -8.3% and 33.5% and -17.4% | inactive | inactive | inactive | inactive | inactive | inactive |  |  |
| CC(C)(Oc1ccc(CCNC(=O)c2ccc(Cl)cc2)cc1)C(=O)O |  | -0.881% (inactive) |  | -0.576% | -0.58% |  |  |  |  |  |  |  |  |
| CCCC(C(=O)OCCN(CC)CC)(c1ccccc1)c1ccccc1 | inactive | -1.67% (inactive) | -2.92% (inactive) and 2.44% (inactive) | -3.68% and -8.12% and 19.2% | -5.52% and -10.9% and 21.5% | inactive | inactive | 1.78 µM (active) | 3.16 µM (active) | 2.24 µM (active) | 3.16 µM (active) | inactive |  |
| CN(C)CC/C=C1\c2ccccc2COc2ccccc21 | inactive | 1.34% (inactive) | 2.32% (inactive) | -10.6% and 12% | -7.69% and 14% | inactive | inactive | 6.31 µM (active) | 3.98 µM (active) | 5.62 µM (active) |  | inactive |  |
| Cc1ccc(/C(=C\CN2CCCC2)c2ccccn2)cc1 |  |  | 3.64% (inactive) and 0.151% (inactive) | 7.98% and 15.3% | 14.1% and 15.5% | inactive | inactive |  |  |  |  |  |  |
| CCCCNc1c(C(=O)OCC)c(C)nc2c1cnn2CC | inactive | -0.42% (inactive) | -16.8% (inactive) | -19.5% and -31.7% | -18.5% and -43.9% | inactive | inactive | 7.94 µM (active) | 12.6 µM (active) | 12.6 µM (active) | 14.1 µM (active) |  |  |
| CC(=O)Nc1nnc(S(N)(=O)=O)s1 | inactive | -1.69% (inactive) | -0.868% (inactive) | 6.43% and 19.5% | 5.21% and 17% | inactive | inactive | inactive | inactive | inactive | inactive |  |  |
| COC(=O)C1=C(C)NC(C)=C(C(=O)OCCN(C)Cc2ccccc2)C1c1cccc([N+](=O)[O-])c1 (configuration not stated) |  |  | 2.25% (inactive) | -9.5% | -7.38% | inactive | inactive |  |  |  |  |  |  |
| COC(=O)[C@H]1[C@H]2C[C@@H]3c4[nH]c5cc(OC)ccc5c4CCN3C[C@H]2C[C@@H](OC(=O)c2cc(OC)c(OC)c(OC)c2)[C@@H]1OC | inactive |  |  |  |  | inactive | inactive | 0.282 µM (active) | 2 µM (active) | 1.78 µM (active) | 2.82 µM (active) |  | inactive |
| CN(C)CCOC(=O)COc1ccc(Cl)cc1 | inactive | 0.143% (inactive) | 11.6% (inactive) and 1.09% (inactive) | 1.9% and 22.5% and -10.8% | 1.25% and 39.9% and -9.35% | inactive | inactive | inactive |  | inactive |  |  |  |
| O=C(O)CP(=O)(O)O | inactive |  |  |  |  | inactive | inactive | inactive |  |  | inactive |  | inactive |
| CCO/C([O-])=N/c1c[n+](N2CCOCC2)no1 | inactive | -2.6% (inactive) | 9.19% (inactive) and 0.351% (inactive) | -1.78% and -5.37% and -2.1% | -4.32% and 6.3% and -2.43% | inactive |  | inactive | inactive | inactive | inactive |  |  |
| COc1cc2c(cc1OC)-c1cc(=Nc3c(C)cc(C)cc3C)n(C)c(=O)n1CC2 | inactive |  |  |  |  | inactive | inactive | 2.24 µM (active) | 2.24 µM (active) | 2 µM (active) | 3.98 µM (active) |  | inactive |
| CN(C)CCCN1c2ccccc2Sc2ccc(C(F)(F)F)cc21 | inactive | -1.52% (inactive) | 3.48% (inactive) | -5.7% and 9.08% | -9.54% and 14.3% | inactive | inactive | 8.91 µM (active) | 11.2 µM (active) |  | 11.2 µM (active) |  |  |
| O=C(O)CN(CCN(CC(=O)O)CC(=O)O)CCN(CC(=O)O)CC(=O)O | inactive | -4.98% (inactive) | 0.152% (inactive) | -17.8% and 39.9% | -19.2% and 38.7% | inactive | inactive |  |  | inactive | inactive |  |  |
| Nc1nc(N)c2nc(-c3ccccc3)c(N)nc2n1 |  | -0.107% (inactive) | -0.933% (inactive) | -4.41% and -12.1% | -2.65% and -13.5% |  | inactive |  | 0.891 µM (active) | 2 µM (active) | 2.51 µM (active) |  |  |
| Cc1ccc(Cl)c(Nc2ccccc2C(=O)O)c1Cl | inactive | -1.03% (inactive) | 12.3% (inactive) and -1.87% (inactive) | -11.2% and 0.124% and -35.9% | -11.6% and 13.1% and -37% | inactive | inactive | inactive | inactive | inactive | inactive |  |  |
| CCOC(=O)c1cnc2c(cnn2CC)c1NN=C(C)C | inactive |  |  |  |  | inactive |  |  |  |  | inactive |  | inactive |
| CN(C)CCCN1c2ccccc2Sc2ccccc21 | inactive | 0.5% (inactive) | 7.75% (inactive) and 0.211% (inactive) | -16.2% and -4.1% and -25% | -14.8% and 2.83% and -21.3% | inactive | inactive | 11.2 µM (active) | 10 µM (active) |  |  |  |  |
| CNC1(C)C2CCC(C2)C1(C)C (configuration not stated) |  |  | 2.62% (inactive) | 45.4% | 47.5% | inactive | inactive | inactive | 12.6 µM (active) | inactive | inactive | inactive |  |
| COC(=O)[C@@H](N)Cc1ccc(O)c(O)c1 | inactive |  |  |  |  | inactive | inactive |  | 14.1 µM (active) |  |  |  | inactive |
| c1cnc(N2CCN(Cc3ccc4c(c3)OCO4)CC2)nc1 | inactive | 3.16% (inactive) | 2.74% (inactive) | -1.42% and -12.3% | 3.03% and -8.1% | inactive | inactive | inactive |  | inactive | inactive | inactive |  |
